# Screening data (PubChem BioAssay)
# D2 PAM-1: positive allosteric modulators of human D2 dopamine receptor; HEK293 T-REx D2, calcium flux, EC20 dopamine potentiation; hit rate 0.34% among 340,000; potentiation, % at 10 µM;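 active means potentiation over 3 SD above the plate norm, cut at about 30% in these data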; further: 0% is about no effect
# Target sequence (P14416 whole entry, looked up): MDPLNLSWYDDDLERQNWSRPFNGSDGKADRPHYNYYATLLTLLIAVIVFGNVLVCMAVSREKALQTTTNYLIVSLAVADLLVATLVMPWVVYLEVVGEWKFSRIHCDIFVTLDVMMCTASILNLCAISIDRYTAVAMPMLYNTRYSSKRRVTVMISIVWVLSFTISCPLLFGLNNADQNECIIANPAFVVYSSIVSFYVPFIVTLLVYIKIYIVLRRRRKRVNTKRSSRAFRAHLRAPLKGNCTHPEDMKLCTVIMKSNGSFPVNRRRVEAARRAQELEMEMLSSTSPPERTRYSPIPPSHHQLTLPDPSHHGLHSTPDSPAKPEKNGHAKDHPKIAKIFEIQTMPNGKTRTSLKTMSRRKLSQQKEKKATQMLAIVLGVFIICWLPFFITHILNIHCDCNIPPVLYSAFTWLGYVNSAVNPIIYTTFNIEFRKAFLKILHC
#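 Potentiation of an EC20 dopamine calcium response is measured in a force-coupled, tetracycline-inducible Hek293 Trex D2 line. Compound-only kinetic reads over 180 s flag agonists before dopamine addition.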
# D2 antag: D2 dopamine receptor (human) antagonism; inhibition, % at 10 µM; AID 485344; hit rate 2% among 340,000; P14416; HEK293 TREx D2 cells, calcium flux, dopamine EC80; in the data active means inhibition above about 30%; inactive means below that, where a call was filed; further: 0% is about no effect
#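 Calcium flux kinetic readout in an inducible HEK293 TREx D2 line plated overnight at 30 C. After 180 s compound exposure, an EC80 dopamine challenge follows with another 180 s kinetic read to detect antagonism.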
# D2 ag-1: activates the human D2 dopamine receptor; P14416; HEK293 T-REx D2 cells, calcium flux agonist mode; activation, % at 2 µM; hit rate 0.53% among 340,000; AID 485358;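 active means activation over 3 SD above normal in the single-dose calcium agonist read, cut at about 30% in these data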; further: 0% is about no effect
#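 In this primary screen, compounds producing a positive calcium signal within 180 s of addition to tetracycline-induced, force-coupled HEK293 Trex D2 cells are flagged; cells are dye-loaded with a no-wash calcium kit beforehand.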
# D2 ag-2: human D2 receptor agonism in beta-arrestin assay; P14416; DiscoveRx PathHunter D2 beta-arrestin, luminescence, 90 min; 100% = 57 uM dopamine signal; activation, % (concentration not given with the values); hit rate 0.084% among 360,000; AID 624465; in the data active means activation above about 40%; inconclusive means between about 15% and that limit
#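 DiscoveRx PathHunter D2 beta-arrestin cells (2,100/well) attached overnight, then compound-stimulated 90 min at 37 C in HBSS/10 mM HEPES/0.1% Tween-20 buffer; beta-galactosidase complementation read by luminescence after 1 h at ambient temperature. Dopamine 57 uM final (EC100) as control.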
# D2 PAM-2: potentiates the human D2 dopamine receptor allosterically; potentiation, % (test concentration not listed); P14416; AID 624464; DiscoveRx D2 beta-arrestin cells, luminescence, 90 min; 100% = 57 uM dopamine signal; hit rate 0.23% among 360,000; in the data active means potentiation above about 50%; inconclusive means mostly about 30% to 49%
#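 D2 cells co-treated with compound plus 50 nM dopamine (EC20) for 90 min at 37 deg C to detect potentiation. Beta-arrestin recruitment was read as enzyme-fragment luminescence after 1 h at ambient temperature. Full response was set by 57 uM dopamine.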
# The depositor's hits bear a star; ? = inconclusive; . = not tested or not shown. Shown are actives, neighbours in structure and some others; about 2.4% of the full set was active somewhere.
SMILES,D2 PAM-1,D2 antag,D2 ag-1,D2 ag-2,D2 PAM-2
C/C=C(/C)C(=O)Nc1cccc(C2=NOC3(C2)C[C@@H](C(N)=O)N(C(=O)CC)C3)c1 (stereo partly drawn),-20,43*,0,0,-2
Cc1ccc(-c2c(C)n3c4c(=O)n(C)c(=O)n(C)c4nc3n2CCCO)cc1,11,.,0,.,.
COc1c2c(cc3c1C(CC(O)Cc1ccccc1)N(C)CC3)OCO2 (stereo not drawn),-26,57*,2,-1,-10
CN(CC(=O)Nc1ccc(F)cc1)C(=O)CSc1ccc2c(c1)OCCO2,-16,9,0,-2,-2
CCc1cccc(CN2CCC(CNC(=O)Nc3ccc(Cl)cc3)CC2)c1,-17,35*,0,-4,-21
O=C(O)CNCC1COc2ccccc2O1 (stereo not drawn),-7,-22,0,-3,6
COc1ccccc1NC(=O)N(Cc1cccs1)Cc1cc2cc3c(cc2[nH]c1=O)OCO3,-15,36*,0,5,-2
C=CCN1C(=O)CN=C1Nc1ccc(F)cc1,-33,54*,1,0,-5
O=S1(=O)CC(N2CCN(c3ncccn3)CC2)CN1Cc1ccc(F)cc1 (stereo not drawn),.,.,.,-3,-3
c1cnc2c(C3NCCc4c3[nH]c3ccccc43)cccc2c1 (stereo not drawn),-21,36*,0,-9,-95
CN(CCCNC(=O)c1cccn2c(=O)c3ccccc3nc12)Cc1ccccc1,-21,31*,0,-3,-20
COC(=O)c1cc(NC(=O)c2cccc(Cl)c2)c(=O)oc1/C=C/Nc1cc(C)cc(C)c1,9,5,41*,.,.
Cc1ccc(C(C)C)cc1NC(=O)Nc1ccc([N+](=O)[O-])cc1,-23,37*,4,9,-23
COc1ccccc1CNC1CCN(Cc2ccccc2)CC1,.,.,.,-4,-14
Cc1cc(C)nc(NS(=O)(=O)c2ccc(NC(=O)c3ccc4c(c3)OCCO4)cc2)n1,4,-5,0,-3,-9
Cc1ccc(NC(=O)CSc2nc(-c3ccco3)nc3cc(=O)[nH]n23)cc1C,-7,.,-2,.,.
N=c1oc2c3c4c(cc2cc1C(=O)Nc1ccccc1)CCCN4CCC3,-15,71*,95*,4,23
CN(C)CCOCCOc1ccc(Cl)cc1C(C)(C)C,-17,64*,0,-5,-10
CC(=O)Nc1ccc(NC(=O)CSCCc2ccccn2)cc1,34*,-10,0,-1,-12
CSc1ccc(/C=N/n2c(C)nnc2C)cc1,1,35*,2,-2,0
CC(=O)C1=C(OC(=O)C(C)C)c2ccccc2S(=O)(=O)N1Cc1ccccc1,-12,.,8,.,.
COCCn1c(SCC(=O)NC(C)c2ccc(F)cc2)nc2ccccc21 (stereo not drawn),34*,14,-1,-4,-6
O=C(NCc1ccc(Cl)cc1)c1cc2ccccc2o1,.,.,1,.,.
Cn1c(=O)c([N+](=O)[O-])c(NCCc2ccccc2)c2ccccc21,-13,38*,-1,-6,-17
Cc1ccc(OCC(=O)N(Cc2sccc2C)C2CCS(=O)(=O)C2)cc1 (stereo not drawn),1,.,1,.,.
SMILES,D2 PAM-1,D2 antag,D2 ag-1,D2 ag-2,D2 PAM-2
CCC1CCCCN1C(=O)CCNC(=O)Cn1cnc2ccccc2c1=O (stereo not drawn),0,-3,1,-2,-8
COC(=O)c1ccccc1NC(=O)Cn1c(=O)n(Cc2ccc(C(=O)NCc3ccc4c(c3)OCO4)cc2)c(=O)c2ccccc21,-16,.,1,.,.
CCc1ccc2occ(CC(=O)Nc3ccc(OC)c(Cl)c3)c2c1,14,.,-1,.,.
C/C(=N/NC(=O)c1ccc(Br)o1)c1ccncc1,-1,38*,-1,-4,-11
CCN(CC)Cc1nc2c(c(=O)[nH]1)C1(CCCCC1)Cc1ccccc1-2,-4,-3,1,0,-15
CC1Cc2ccccc2N1C(=O)Cn1cc([N+](=O)[O-])cn1 (stereo not drawn),-1,39*,0,-3,-4
Cc1nc2ccc(NC(=O)c3ccc4ccccc4n3)cc2s1,31*,-4,-2,-2,-3
CCOC(=O)COn1c(-n2nc(C)cc2C)nc2ccccc2c1=O,-8,33*,-4,-2,-3
COc1ccc(CCNC(=O)c2cc(Nc3ccccc3)nc3ccccc23)cc1OC,7,.,-1,.,.
Cc1ccc(C)c(NC(=O)C2CCCN(S(=O)(=O)c3c(C)nn(C)c3C)C2)c1 (stereo not drawn),-1,-3,1,0,-9
Cc1ccc2oc(C(=O)NCC3CCOCC3)c(C)c2c1,-7,0,0,6,-4
N#Cc1c(-c2ccco2)nc(SCc2ccc(F)cc2)[nH]c1=O,-9,-3,-2,-2,-11
COc1ccc(OC)c(NC(=O)C(=O)NNC(=O)c2cccs2)c1,20,38*,0,0,5
COc1ccc(CNCc2ccco2)cc1OCc1ccccc1,16,37*,-1,-5,-28
O=C(NC1CCN(Cc2ccccc2)CC1)c1cccc(S(=O)(=O)Nc2ccc(F)cc2)c1,-28,45*,0,2,-6
N#Cc1ccc(COc2cccc3cccnc23)cc1,31*,-7,0,1,0
O=C(c1cccc(Oc2ccccc2)c1)N1CCN(c2ccccn2)CC1,-2,30,0,-1,1
CC(C)N(C(=O)CSc1nnc(CNc2ccc(F)cc2)o1)C(C)C,77*,-14,1,2,8
O=C(Nc1cccc(Cl)c1)c1nc[nH]c1C(=O)NCCCCNC(=O)c1[nH]cnc1C(=O)Nc1cccc(Cl)c1,.,.,.,-3,-4
COCCCNc1nc2c(c(=O)n(C)c(=O)n2C)n1Cc1cccc(OC)c1,14,40*,0,1,-9
CCC12CCCN3CCc4c(n(c5ccccc45)C(O)(C(=O)OC)C1)C32 (stereo not drawn),-30,51*,0,5,-6
O=C(Nc1cccc(S(=O)(=O)N2CCOCC2)c1)C(c1ccccc1)N1CCCCC1 (stereo not drawn),.,.,.,-2,-6
CCC(C)(C)NC(=O)C(c1cccn1C)N(C(=O)Cn1nnc2ccccc21)c1ccc(OC)cc1OC (stereo not drawn),1,30*,0,-3,-12
Cc1cc(NS(=O)(=O)c2ccc(NC(=O)c3ccccc3F)cc2)nc(C)n1,12,.,1,.,.
Cc1ccc(C(=O)NCCSC(C)(C)C)cc1,-4,3,0,-2,-6
